An excerpt weighted towards active compounds, which were near 18% of everything screened.
HepG2 tox – qHTS for Inhibitors of TGF-b: Cytotox Counterscreen | HepG2 CAGA-GFP viability, ATP luminescence, 18 h | Potency, µM (highest dose often 46.1 µM), for inactives: at the highest dose activity change, negative = cytotoxicity, actives largely listed as cytotoxic | 410,000 tested, 0.76% active; further: potency means the concentration at half of the fitted maximal effect
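HepG2 CAGA-GFP cells (1000/well, DMEM with 1% FBS) received compound, then TGF-beta at 500 pg/mL final, and were incubated 18 hours at 37 degrees C. Viability was read by CellTiter-Glo luminescence. Media-only wells were set as complete cell-killing and DMSO as no toxicity.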
IL1B secr inh – qHTS for Inhibitors of Inflammasome Signaling: IL-1-beta AlphaLISA Primary Screen; THP-1 LPS/ATP IL-1B secretion, AlphaLISA, 16 h; stronger effect = lower value; activity change, % at 57.5 µM; 360,000 tested, 4.7% active; in the data active means activity change below about -50%; inconclusive means mostly about -30% to -49%; further: on the % scale 0 is the no-effect control and ±100 the full control effect
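Secreted IL-1B measured by AlphaLISA bead assay after 16 h compound exposure of THP-1 cells; compounds (final up to 57.5 uM) added 1 h before LPS (250 ng/mL) and ATP (1.25 mM) stimulation; lower signal means less secretion.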
TDP1 block – qHTS Assay for Inhibitors of Tyrosyl-DNA Phosphodiesterase (TDP1); Tyrosyl-DNA phosphodiesterase 1 (Homo sapiens), Q9NUW8; recombinant TDP1, AlphaScreen DNA substrate cleavage; Potency, µM (top dose mostly 130 µM), inactives show at the highest dose activity change, negative = inhibition, usual class: inhibitors; 350,000 tested, 0.28% active; AID 485290, 2010; further: potency means the concentration at half of the fitted maximal effect; on the % scale 0 is the no-effect control and ±100 the full control effect; nearly all actives have a fitted effect of over 40% in size
Target sequence (Q9NUW8 whole entry, looked up): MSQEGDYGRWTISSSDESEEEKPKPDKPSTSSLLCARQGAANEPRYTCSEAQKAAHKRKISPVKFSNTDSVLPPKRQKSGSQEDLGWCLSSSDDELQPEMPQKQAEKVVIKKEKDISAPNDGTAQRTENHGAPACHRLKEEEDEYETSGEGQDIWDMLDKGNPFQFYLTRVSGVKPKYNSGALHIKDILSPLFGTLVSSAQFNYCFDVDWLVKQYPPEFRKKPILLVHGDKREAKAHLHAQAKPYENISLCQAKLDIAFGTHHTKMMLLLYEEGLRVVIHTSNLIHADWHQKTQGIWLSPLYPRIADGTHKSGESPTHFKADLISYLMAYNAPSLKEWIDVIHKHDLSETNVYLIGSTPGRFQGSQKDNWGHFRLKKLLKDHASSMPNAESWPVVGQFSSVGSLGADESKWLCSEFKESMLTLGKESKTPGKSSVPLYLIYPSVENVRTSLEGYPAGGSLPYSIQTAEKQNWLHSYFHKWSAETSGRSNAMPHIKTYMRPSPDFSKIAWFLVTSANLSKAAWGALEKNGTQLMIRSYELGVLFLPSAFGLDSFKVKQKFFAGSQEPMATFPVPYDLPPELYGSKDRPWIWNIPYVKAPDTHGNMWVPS
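Tdp1 1 nM final; 15 min RT w/ cpd; substrate 15 nM, 5 min; beads 10 ug/ml, 10 min; AlphaScreen read. Neg ctrl: no enzyme.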
TDP1 cell CPT – qHTS for Inhibitors of human tyrosyl-DNA phosphodiesterase 1 (TDP1): qHTS in cells in presence of CPT; chicken DT40 Tdp1-/-;hTDP1 cells + 20 nM CPT, ATP luminescence, 48 h; Potency, µM (top dose mostly 46.2 µM), without a hit: at the top dose activity change, negative = growth inhibition, actives largely listed as inhibitors; 420,000 tested, 12% active; AID 686979, 2013; further: potency means the concentration at half of the fitted maximal effect; on the % scale 0 is the no-effect control and ±100 the full control effect; nearly all actives have a fitted effect of over 55% in size
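Cell growth measured by CellTiter-Glo luminescence after a minimum 48 h, 37 C compound exposure with 20 nM CPT in Tdp1-knockout DT40 cells stably expressing hTDP1, seeded 400/well; qHTS titration format.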
TDP1 cell noCPT – qHTS for Inhibitors of human tyrosyl-DNA phosphodiesterase 1 (TDP1): qHTS in cells in absence of CPT; 420,000 tested, 15% active; DT40 Tdp1-/- hTDP1 cells, no CPT, ATP luminescence, 48 h; Potency, µM (titrated, usually from 46.2 µM), for inactives: top-dose activity change, negative = growth inhibition, usual class: inhibitors; further: potency means the concentration at half of the fitted maximal effect; on the % scale 0 is the no-effect control and ±100 the full control effect; nearly all actives have a fitted effect of over 55% in size
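A cellular qHTS used chicken DT40 cells lacking endogenous Tdp1 but carrying stably transfected human TDP1. Compounds were applied without camptothecin, and cell growth kinetics were judged by ATP-dependent luminescence after ≥48 hr.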
TGFb inhibitor – qHTS for Inhibitors of TGF-b; Potency, µM (titrated, usually from 46.1 µM), for inactives: top-dose activity, negative = inhibition, hits mostly inhibitors; 410,000 tested, 1.2% active; HepG2 CAGA-GFP TGF-b/SMAD3 reporter, GFP fluorescence, 18 h; TGF-beta stimulated, 500 pg/mL final; further: potency means the concentration at half of the fitted maximal effect; on the % scale 0 is the no-effect control and ±100 the full control effect; nearly all actives have a fitted effect of over 65% in size
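TGF-beta reporter screen: HEPG2 CAGA-GFP, 1% FBS, 500 pg/mL TGF-beta final, 18 h; per-cell GFP summed per well; curves fitted and categorized by class.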
The depositor's hits bear a star; ? = inconclusive; / = not tested or not shown; [ ] = another dose, or the depositor's remark. Unless noted, the call rests on the fitted dose curve; in most records, active means well fitted curve in the direction sought with a large enough effect; inconclusive means small, poorly fitted or top-dose-only effect, or another doubt; inactive means no such curve, though single readings can be large; an effect the other way counts as inactive or inconclusive.

SMILES	HepG2 tox	IL1B secr inh	TDP1 block	TDP1 cell CPT	TDP1 cell noCPT	TGFb inhibitor
CC1(C)C2CCC1(C)C(SC(=N)N)C2 (stereo not given)	-7%	-82*	/	21µM*	?	-5%
CCC(C)NC(=O)c1ccc2c(c1)S(=O)(=O)c1ccccc1C2=O (stereo not given)	16%	-2	-1%	-3%	?	3%
Cc1nc2c(c(C)nn2-c2ccccc2)c(C)c1CCC(=O)NCCc1ccccc1	-7%	/	0%	21µM*	21µM*	?
Cn1c(SCc2ccc(Cl)cc2)nnc1-c1ccc(NC(=O)CCc2ccccc2)cc1	8%	/	/	?	?	-2%
Cc1ccc(-n2c3nc(=O)[nH]c(=O)c-3cc3cc([N+](=O)[O-])ccc32)cc1C	-2%	0	-1%	0.58µM*	1.3µM*	1%
Cc1ccc(NC(=O)Nc2ccc3c(c2)N(C)C(=O)c2ccccc2S3)c(C)c1	8%	/	6%	?	?	1%
Cc1ccc(OCC(=O)NCCCNC(=O)c2ccco2)cc1	-38%	11	9%	6%	-8%	26%
CCc1nn(CC(=O)N2CCN(c3ccc(F)cc3)CC2)c(=O)c2cc3occc3n12	2%	3	2%	-28%	1%	0%
COc1ccc(NC(=O)CSc2nc(-c3cccs3)cc(C(F)(F)F)n2)c(OC)c1	2%	/	-3%	16µM*	21µM*	4%
O=C(CCCSc1nc2ccccc2c(=O)[nH]1)c1ccc(F)cc1	3%	0	3%	12µM*	?	3%
CCCCNc1c(-c2ccc(-c3ccc(C(C)=O)cc3)c(OC)c2)nc2cnccn12	-38%	0	/	10µM*	?	?
CC(=O)N1c2ccc(S(=O)(=O)NCCC(=O)NCCc3ccc(Cl)cc3)cc2CC1C (stereo not given)	-16%	16	2%	16µM*	?	-20%
O=C(COc1ccc(F)cc1)Nc1ccccc1OCc1cc(=O)n2ccccc2n1	-15%	/	5%	14%	10%	-15%
O=C(COc1coc(CN2CCN(c3ccc(F)cc3)CC2)cc1=O)NC1CCCCC1	0%	0	/	?	7.3µM*	-10%
COc1ccc(-n2nnnc2SCC(=O)c2ccc3c(c2)OCCO3)c(OC)c1	-3%	-2	1%	?	13µM*	-4%
Cc1ccc(S(=O)(=O)Nc2ccc3c(c2)C(=O)N([C@@H](C)CO)C[C@@H](C)[C@@H](CN(C)S(=O)(=O)c2ccccc2)OCCCC[C@H](C)O3)cc1	-3%	-9	/	8.2µM*	10µM*	-11%
O=C(N/C(=C\c1cccc(Br)c1)C(=O)N1CCOCC1)c1ccco1	6%	0	10%[0.0935 µM]	-1%	-1%	0%
Nc1c(C(=O)Nc2ccccc2)c2nc3ccccc3nc2n1-c1ccc(O)cc1	-9%	0	/	10µM*	2.1µM*	-10%
COc1ccc(C2CC(c3ccccc3)=NN2C(=O)COC(=O)c2cnc(Cl)c(Cl)c2)cc1 (stereo not given)	-9%	0	3%	21µM*	?	-16%
CC(NCc1ccc(-c2ccccc2)cc1)C(O)c1ccccc1 (stereo not given)	-65%	-96*	-5%	?	18µM*	?
Cc1ccc(-c2csc(N3CCN(S(=O)(=O)c4ccc5c(c4)NC(=O)CO5)CC3)n2)cc1	-2%	-20	5%	?	-24%	-2%
COc1ccc(NC(=O)c2cccc3c(-c4ccc(OC)cc4C)coc23)cc1	-5%	23	/	?	?	-9%
COc1cc2cc(C(c3nnnn3C3CCCC3)N3CCc4ccccc43)c(=O)[nH]c2cc1OC (stereo not given)	-29%	17	8%	?	?	-10%
CCOc1ccccc1N1CCN(CC(=O)Nc2nccs2)CC1	-1%	15	/	-18%	-18%	1%
O=C(O)c1ccc(/C=C/c2nc3sc4c(c3c(=O)[nH]2)CCC4)cc1	5%	26	50µM*	6%	3%	-2%
SMILES	HepG2 tox	IL1B secr inh	TDP1 block	TDP1 cell CPT	TDP1 cell noCPT	TGFb inhibitor
CC(NC(=O)c1cccnc1)c1nnc2n1CCN(Cc1ccc(-c3ccccc3Cl)o1)CC2 (stereo not given)	/	/	/	-5%	-22%	/
COc1ccc(NC(=O)CN(C)C(=O)c2cc3c(cc2Cl)N2CCCCCC2=NS3(=O)=O)cc1	-11%	6	/	1%	-1%	-12%
COc1ccc(-c2nc(CSCC(=O)N3CCC(C(N)=O)CC3)c(C)o2)cc1OC	0%	0	5%	21%	-2%	0%
CCCCN(CCCC)c1nc2ccccc2nc1C(C#N)C(=O)NCCCOC (stereo not given)	-4%	-1	-5%	?	?	85%
CC(C)c1ccc2oc(=O)cc(CN3CCN(c4ccc(F)cc4)CC3)c2c1	-28%	9	4%	?	?	-26%
O=C(Nc1cccnc1)c1ccc(S(=O)(=O)c2ccc(Cl)cc2)cc1	14%	-66*	5%	?	23µM*	-20%
CCSc1nc2sc3c(c2c(=O)n1C1CCCCC1)CCN(C)C3	-7%	-25	6%	16µM*	15µM*	-3%
Nc1nnnn1/N=C/c1cccc(OCc2ccccc2Cl)c1	-21%	25	0%	26µM*	?	-7%
Cc1ccc(CSC2=CS(=O)(=O)c3ccccc3N2)cc1	-2%	-6	2%	?	?	-10%
COc1ccc(S(=O)(=O)N2CCN(CC(=O)Nc3ccc(C)c(F)c3)CC2)cc1	-18%	-61*	9%	?	18µM*	0%
C=C(CCO)C1=CCN(S(=O)C(C)(C)C)[C@H]1CCO (stereo not given in full)	-14%	25	/	8%	-1%	-4%
Cc1ccc(-c2c(C(=O)N3CCN(c4ccc(F)cc4)CC3)oc(=O)c3ccccc23)cc1	-4%	/	-2%	?	?	11%
Cc1[nH]c2ccccc2c1/C=N/NC(=O)c1cc(-c2ccccc2)n[nH]1	23%	?	7%	?	18µM*	-15%

Bioassay records deposited in PubChem BioAssay by National Center for Advancing Translational Sciences (NCATS).
